LGR2 inh = Drosophila LGR2 receptor signaling inhibition. hit rate 0.35% among 380,000. AID 720647. inhibition, % at 9.99 µM. HEK293 LGR2, CRE-luciferase, bursicon-stimulated, 4 h;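 active means drop in luminescence signal, shown as inhibition above about 50% in the replicate tests, limit read from the data, passing the limit was not always enough; inconclusive means probably only some replicates passing the limit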;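 further: agonist challenge used bursicon conditioned medium at about half maximal strength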
TWEAK-Fn14 inh = inhibitors of TWEAK-Fn14 interaction signaling; AID 1159606; inhibition, % at 10 µM; hit rate 2% among 360,000; TWEAK-stimulated Fn14 reporter cells, luciferase luminescence, 8 h; in the data active means inhibition above about 50%
TROY signal inh = blocks TROY-dependent signaling in reporter cells; Q293 LMP1-TROYcd NF-kB luciferase reporter, 4 h; inhibition, % at 10 µM; hit rate 0.98% among 360,000; AID 1347056;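 active means compounds whose plate-normalised and pattern-corrected inhibition of the luciferase reporter signal at the single screening dose is 50% or more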
EWS-Fli inh = EWS/Fli transcriptional activity inhibition; hit rate 0.67% among 350,000; A673 NR0B1-luciferase reporter, viability-normalised; inhibition, % at 12.6 µM; AID 651661;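 active means mean inhibition of at least 50% after viability correction, with every replicate also passing that limit; inconclusive means mean reaches 50% but only one of two replicates passes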;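 further: firefly luciferase signal divided by Alamar Blue viability fluorescence both relative to DMSO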
LMP1 NFkB inh = reduces LMP1-driven NF-kappaB luciferase signal | LMP1-induced NF-kappaB luciferase reporter cells, luminescence | inhibition, % at 12.5 µM | hit rate 0.69% among 350,000 | AID 504558; in the data active means inhibition above about 41%; inconclusive means no clear call, values can overlap the other calls
Of the large screens only hits and unclear results are named; the others gave an inactive call; ! = not active in a repeat. Sampled rows, rich in hits. Any-hit rate of the full collection: about 2.5%.

CCN(CC)C(=O)c1ccc(/C=C/c2c[nH]c3ccccc23)[n+](C)c1	none (no result: EWS-Fli inh)
Cc1ccccc1S(=O)(=O)NCC[C@H]1CC[C@H](NC(=O)C2CCCCC2)[C@@H](CO)O1	none (no result: TWEAK-Fn14 inh, TROY signal inh, LMP1 NFkB inh)
CC(C)n1cnc2c(Nc3ccc(F)c(Cl)c3)nc(NCCO)nc21	none (no result: LGR2 inh)
CC(=O)c1ccc(NC(=O)c2cnn3ccccc23)cc1	LGR2 inh inconclusive, TWEAK-Fn14 inh 71, EWS-Fli inh 69
O=c1c(O)c(-c2ccc(O)c(O)c2)oc2cc(O)ccc12	TWEAK-Fn14 inh 55.5
Cc1ccc(NC(=O)c2nc(S(=O)(=O)Cc3ccccc3C)ncc2Cl)cc1C	TWEAK-Fn14 inh 83, TROY signal inh 86 (no result: EWS-Fli inh)
N#Cc1ccc(-c2ccc(C3[C@@H]4CN(C(=O)C5CCC5)C[C@H]3N4)cc2)cc1 (stereo not given in full)	LGR2 inh 70! (no result: TWEAK-Fn14 inh, TROY signal inh, LMP1 NFkB inh)
CCc1nnc2n1N=C(c1ccc(-c3cc(Cl)ccc3Cl)o1)CS2	none (no result: LGR2 inh, EWS-Fli inh)
O=C(N/N=C/c1ccccc1C(=O)O)c1ccc(COc2cccc3cccnc23)cc1	none
O=C1c2ccccc2C(=O)c2[nH]cnc21	none
COc1ccccc1S(=O)(=O)N[C@@H]1CC[C@H](CC(=O)NCc2cc(F)cc(F)c2)O[C@H]1CO	none (no result: TWEAK-Fn14 inh, TROY signal inh, EWS-Fli inh, LMP1 NFkB inh)
C[C@@H]1CCCCO[C@H](CN(C)C(=O)C2CCCCC2)[C@@H](C)CN([C@H](C)CO)C(=O)c2cc(NS(=O)(=O)c3ccc(Cl)cc3)ccc2O1	none (no result: TWEAK-Fn14 inh, TROY signal inh, LMP1 NFkB inh)
COc1cc(-c2ccc3sc(-c4ccsc4)c(C#CCO)c3c2)cc(OC)c1OC	TWEAK-Fn14 inh 60
OC1CCC(Nc2ccn3nc(-c4cccc(Cl)c4)cc3n2)CC1 (stereo not given)	none (no result: LMP1 NFkB inh)
CNC[C@@H]1OCCCC[C@H](C)Oc2ccc(NS(=O)(=O)c3ccc(F)cc3)cc2C(=O)N([C@H](C)CO)C[C@@H]1C	none (no result: TWEAK-Fn14 inh, TROY signal inh, LMP1 NFkB inh)
S=C(NCCN(C1CCCCC1)C1CCCC1)Nc1cccc(Cl)c1	none
C=C1C(=O)C23C(O)C1CCC2C12CCCC(C)(COC(C)=O)C1C(O)C3(O)OC2 (stereo not given)	LGR2 inh 97.9, TWEAK-Fn14 inh 101.1, TROY signal inh 76.8, EWS-Fli inh 57.4, LMP1 NFkB inh inconclusive
O=C(c1cnccn1)N1CC(=O)N2[C@H](CO)[C@H](c3ccc(C#CC4CCCC4)cc3)[C@@H]2C1	none (no result: TWEAK-Fn14 inh, TROY signal inh, LMP1 NFkB inh)
CCOc1ccc(/C=N/NS(=O)(=O)c2ccc(C)cc2)cc1OC	none
COc1ccc(-c2csc3ncnc(N4CCN(c5ccccc5OC)CC4)c23)cc1	none
COC(=O)C[C@@H]1C[C@@H]2c3cc(NS(C)(=O)=O)ccc3O[C@@H]2[C@H](CO)O1	none (no result: TWEAK-Fn14 inh, TROY signal inh, LMP1 NFkB inh)
CCN(c1ccccc1)S(=O)(=O)c1cc(C(=O)Nc2ccc(Br)cc2)ccc1F	TWEAK-Fn14 inh 78.4 (no result: EWS-Fli inh)
Cc1noc(C)c1NC(=O)Nc1ccc2c(c1)CC(=O)N([C@@H](C)CO)C[C@H](C)[C@@H](CN(C)Cc1ccc(C(=O)Nc3ccccc3N)cc1)O2	none (no result: TWEAK-Fn14 inh, TROY signal inh, EWS-Fli inh, LMP1 NFkB inh)
COc1ccccc1-c1cnc2c(c1)C(=O)N([C@H](C)CO)C[C@H](C)[C@@H](CN(C)Cc1ccc(C(=O)O)cc1)O2	none (no result: TWEAK-Fn14 inh, TROY signal inh, LMP1 NFkB inh)
CO[C@@H]1CN(C)C(=O)c2cc(NS(=O)(=O)CC(F)(F)F)ccc2OC[C@@H](C)N(Cc2nccs2)C[C@@H]1C	none (no result: TWEAK-Fn14 inh, TROY signal inh, LMP1 NFkB inh)
CSc1cccc(CN2CCC(n3nccc3NC(=O)C3CC3)CC2)c1	LMP1 NFkB inh 56 (no result: EWS-Fli inh)
COc1ccc2c3c([nH]c2c1)[C@@H](CO)N(C(C)=O)CC31CN(C(=O)Nc2ccccc2F)C1	none (no result: TWEAK-Fn14 inh, TROY signal inh, LMP1 NFkB inh)
CC(=O)Nc1cccc(-c2csc(C(C)(O)c3cccc(F)c3)n2)c1 (stereo not given)	none (no result: LMP1 NFkB inh)
COc1ccc(C#Cc2ccc([C@H]3[C@H](CO)N4CCCCN(C(=O)Nc5cccc(F)c5)C[C@@H]34)cc2)cc1	none (no result: LGR2 inh, TWEAK-Fn14 inh, TROY signal inh, LMP1 NFkB inh)
CN1C(=O)NC(c2ccccc2)C2=C1CN(c1ccc3ccccc3c1)C2=O (stereo not given)	TROY signal inh 53 (no result: LGR2 inh, EWS-Fli inh)
O=c1[nH]c2cc(Cl)c(Br)cc2o1	LMP1 NFkB inh 68
Cc1ccc(C2NC(=O)NC3=C2CCc2ccccc23)cc1 (stereo not given)	TWEAK-Fn14 inh 79, TROY signal inh 69 (no result: EWS-Fli inh)
CCCCC(=O)/C=C/n1c(=S)oc2ccccc21	TWEAK-Fn14 inh 96
O=C(N[C@H]1CC[C@@H](CCn2cc(-c3ccccc3)nn2)O[C@@H]1CO)c1cnccn1	none (no result: TWEAK-Fn14 inh, TROY signal inh, LMP1 NFkB inh)
CCOC(=O)c1ccc(-n2c(CN3CCC(O)CC3)nc3ccc([N+](=O)[O-])cc3c2=O)cc1	TROY signal inh 53
COC(=O)C=CC(=NNc1ccccc1)c1ccccc1	none
O=C1NC[C@H](c2ccccc2)OC(=O)[C@H](Cc2ccc(F)cc2)C/C=C\C[C@H]1CC(=O)N(CCO)Cc1ccccc1	LGR2 inh 58
C[C@@H]1CN([C@@H](C)CO)C(=O)Cc2cc(NC(=O)C3CC3)ccc2O[C@H]1CN(C)Cc1ccc(C(=O)O)cc1	none (no result: TWEAK-Fn14 inh, TROY signal inh, LMP1 NFkB inh)
CO[C@@H]1CN(C)C(=O)c2cc(NC(=O)c3cnccn3)ccc2OC[C@H](C)N(CCc2ccccc2)C[C@H]1C	none (no result: TWEAK-Fn14 inh, TROY signal inh, LMP1 NFkB inh)
Cc1sc2ncnc(N/N=C/c3ccc(O)cc3)c2c1C	TWEAK-Fn14 inh 51.6
O=C(N[C@H]1CC[C@@H](CCNS(=O)(=O)c2ccc(Cl)cc2)O[C@@H]1CO)c1cccc(F)c1	none (no result: TWEAK-Fn14 inh, TROY signal inh, LMP1 NFkB inh)
NC(=O)CC(NC(=O)Cc1cccc2ccccc12)c1ccc(NCc2ccc(F)cc2)c([N+](=O)[O-])c1 (stereo not given)	LMP1 NFkB inh 52.0
COc1ccc(/C=C2/CCc3ccccc3C2=O)cc1OC	none (no result: EWS-Fli inh)
O=C(Nc1nc2ccccc2[nH]1)c1cccc(Br)c1	none
CCOC(=O)c1ccc(-n2c(CN3CCOCC3)nc3ccc([N+](=O)[O-])cc3c2=O)cc1	none
CNC[C@H]1Oc2ccc(NC(=O)NC3CCCCC3)cc2CC(=O)N([C@@H](C)CO)C[C@@H]1C	none (no result: TWEAK-Fn14 inh, TROY signal inh, LMP1 NFkB inh)
O=C(NCCN1C(=O)S/C(=C\c2ccc(OC(F)F)cc2)C1=O)C1=COCCO1	none (no result: LGR2 inh, EWS-Fli inh)
CC1=C(C(=O)OCc2ccc3c(c2)OCO3)C(c2ccccc2)NC(=O)N1 (stereo not given)	TWEAK-Fn14 inh 87, TROY signal inh 59, LMP1 NFkB inh 69 (no result: EWS-Fli inh)
O=S(=O)(CC(CN1CCCCC1)N1CCCCC1)c1ccc2ccccc2c1 (stereo not given)	LGR2 inh 50
N#Cc1c(NC(=O)Cn2c(=O)oc3ccccc32)oc(-c2ccccc2)c1-c1ccccc1	TROY signal inh 68 (no result: EWS-Fli inh)
C=CC[C@@H](CC(=O)N(CCO)Cc1ccccc1)C(=O)N[C@@H](COC(=O)[C@@H](CC=C)Cc1ccc(F)cc1)Cc1c[nH]c2ccccc12	TWEAK-Fn14 inh 57

Source: PubChem (several laboratories)
